Inconclusive results are not listed. Where a call stands in place of a potency, no number is given. The source made the active and inactive calls. Unless noted, calls come from the whole dose curve; as a rule, active = well fitted curve in the direction sought with a large enough effect in the repeat runs; inconclusive = weak or mixed curves; inactive = no such curve, though single readings can be large; an effect the other way counts as inactive or inconclusive.
How the values were obtained:
[1] = qHTS assay for small molecule agonists of the p53 signaling pathway (AID 651631; calls by dose curve; note: nearly all actives have a fitted effect of over 15% in size; note: potency is the fitted concentration of half-maximal effect)
Procedure, shortened: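 We treat p53RE-bla HCT-116 cells with compounds for 16 h at 37 °C, add LiveBLAzer B/G FRET substrate for 2 h at room temperature, and measure fluorescence intensity.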

[2] = qHTS assay for small molecules that induce genotoxicity in human embryonic kidney cells expressing luciferase-tagged ATAD5 (AID 651632); note: nearly all actives have a fitted effect of over 15% in size
Procedure, shortened: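 Luminescent reporter readout, HEK293T ATAD5-luc line: 16 hr drug exposure (37C, 5% CO2) followed by Amplite, 30 min RT.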

[3] = qHTS assay for small molecule agonists of the p53 signaling pathway - cell viability (AID 651633; calls by dose curve; note: nearly all actives have a fitted effect of over 30% in size; note: potency is the fitted concentration of half-maximal effect)
Procedure, shortened: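 Viability counter-read: CellTiter-Glo luminescence (30 min, room temperature) in the same p53RE-bla plates. These plates had been exposed to compounds for 16 h at 37 C.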

[4] = qHTS assay for small molecules that induce genotoxicity in human embryonic kidney cells expressing luciferase-tagged ATAD5 - cell viability (AID 651634; calls by dose curve; note: nearly all actives have a fitted effect of over 25% in size)
Procedure, shortened: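 Viability read: CellTiter-Fluor fluorescence, 30 min at 37C. Cells: HEK293T, luciferase-tagged ATAD5. Exposure: 15.5 hr, 37C, 5% CO2, compound or DMSO vehicle.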

[5] = qHTS assay for small molecule disruptors of the mitochondrial membrane potential - cell viability (AID 720634; calls by dose curve; note: nearly all actives have a fitted effect of over 20% in size; note: potency is the fitted concentration of half-maximal effect)
Procedure, shortened: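 HepG2, 1 hr compound, 37 C. ATP luminescence via CellTiter-Glo, 30 min RT, same well as m-MPI.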

[6] = qHTS assay for small molecule disruptors of the mitochondrial membrane potential (AID 720635)
Procedure, shortened: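 Mitochondrial membrane potential tracked with Mito-MPS dye, red aggregates (ex 540/em 590 nm) against green monomers (ex 490/em 535 nm). Compound treatment 1 hr at 37C, dye 30 min in HepG2.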

[7] = qHTS assay to test for compound auto fluorescence at 590 nm (red) in HepG2 cells (AID 720674)
Procedure, shortened: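 1 hr compound incubation on HepG2 cells, 37 C, 5% CO2; plate read ex 540 nm / em 590 nm; intensities reported as Rose Bengal sodium equivalents.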

[8] = qHTS assay to test for compound auto fluorescence at 535 nm (green) in HepG2 cells (AID 720675)
[9] = qHTS assay to test for compound auto fluorescence at 590 nm (red) in HEK293 cells (AID 720679)
Procedure, shortened: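 We plated HEK293 cells in 10% dialyzed FBS medium, let them adhere for 4-5 hr, then added 23 nL compound. Overnight at 37C and 5% CO2 preceded fluorescence measurement at 540/590nm.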

[10] = qHTS assay to test for compound auto fluorescence at 535 nm (green) in HEK293 cells (AID 720680)
[11] = qHTS assay to test for compound auto fluorescence at 460 nm (blue) in HEK293 cell free culture (AID 720681)
Procedure, shortened: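 Blue fluorescence (Ex 405/Em 460 nm, triamterene-equivalent) was read immediately after pin transfer of compound or DMSO into medium (DMEM, 10% FBS) without cells.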

[12] = qHTS assay to test for compound auto fluorescence at 535 nm (green) in HEK293 cell free culture (AID 720682)
Procedure, shortened: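 Green-channel intensity (Ex/Em 485/535 nm) was recorded from compound-treated wells containing only DMEM with 10% FBS. Fluorescein provided the equivalency standard.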

[13] = qHTS assay to test for compound auto fluorescence at 590 nm (red) in HepG2 cell free culture (AID 720684)
Procedure, shortened: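 Plate contents were MEM with 10% FBS plus test compound or DMSO, no cells. Fluorescence was recorded with 540 nm excitation and 590 nm emission.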

[14] = qHTS assay to test for compound auto fluorescence at 460 nm (blue) in HepG2 cell free culture (AID 720685)
Procedure, shortened: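 Compound (23 nL) or DMSO pinned into cell-free MEM with 10% FBS; blue fluorescence read at 405/460 nm excitation/emission, expressed as auto-fluorescence equivalency to triamterene.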

[15] = qHTS assay to test for compound auto fluorescence at 535 nm (green) in HepG2 cell free culture (AID 720686)
[16] = qHTS assay to test for compound auto fluorescence at 460 nm (blue) in HepG2 cells (AID 720687)
Procedure, shortened: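 Blue-channel autofluorescence (Ex/Em 405/460 nm, triamterene-equivalent) was measured after 1 hr compound exposure at 37 C, 5% CO2. Cells were HepG2, plated overnight at 37 C in MEM plus 10% FBS.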

[17] = qHTS assay to test for compound auto fluorescence at 590 nm (red) in HEK293 cell free culture (AID 720683)
Procedure, shortened: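 Red-channel autofluorescence of compounds in culture medium (DMEM, 10% FBS), no cells, measured at 540/590 nm. Rose Bengal sodium is the reference fluorophore for equivalence.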

[18] = molecular target: Glucocorticoid receptor (Homo sapiens) (UniProt P04150); assay: qHTS assay to identify small molecule agonists of the glucocorticoid receptor (GR) signaling pathway (AID 720691; active = well fitted activation curve with a large enough effect in the signal ratio in the repeat runs, not every such curve was filed as active; the % refers to the signal ratio); conditions: GR-bla HeLa, beta-lactamase reporter ratio, 18 h; activation: at 62.4 µM (top of the series)
Procedure, shortened: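 qHTS in GR-bla HeLa cells: 4 h settling at 37 C/5% CO2, 18 h compound incubation at 37 C, 2 h LiveBLAzer B/G FRET substrate at room temperature, fluorescence intensity measured.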

[19] = qHTS assay to test for compound auto fluorescence at 460 nm (blue) in HEK293 cells (AID 720678)
Procedure, shortened: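 Triamterene serves as the blue fluorophore standard. Compound signal at 405/460 nm is read in HEK293 wells (2,000 cells, 10% dialyzed FBS) after overnight treatment at 37C.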

[20] = molecular target: Glucocorticoid receptor (Homo sapiens) (UniProt P04150); assay: qHTS assay to identify small molecule antagonists of the glucocorticoid receptor (GR) signaling pathway (AID 720692; active = well fitted inhibition curve with a large enough effect in the signal ratio in the repeat runs, not every such curve was filed as active; the % refers to the signal ratio)
Procedure, shortened: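 Inhibition of glucocorticoid signalling is measured in HeLa cells with a GRE-controlled beta-lactamase reporter; cells are co-treated with compound and 5 nM dexamethasone (final) for 18 h before FRET substrate readout.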

Chain of Glucocorticoid receptor (Homo sapiens) (P04150 whole entry, looked up): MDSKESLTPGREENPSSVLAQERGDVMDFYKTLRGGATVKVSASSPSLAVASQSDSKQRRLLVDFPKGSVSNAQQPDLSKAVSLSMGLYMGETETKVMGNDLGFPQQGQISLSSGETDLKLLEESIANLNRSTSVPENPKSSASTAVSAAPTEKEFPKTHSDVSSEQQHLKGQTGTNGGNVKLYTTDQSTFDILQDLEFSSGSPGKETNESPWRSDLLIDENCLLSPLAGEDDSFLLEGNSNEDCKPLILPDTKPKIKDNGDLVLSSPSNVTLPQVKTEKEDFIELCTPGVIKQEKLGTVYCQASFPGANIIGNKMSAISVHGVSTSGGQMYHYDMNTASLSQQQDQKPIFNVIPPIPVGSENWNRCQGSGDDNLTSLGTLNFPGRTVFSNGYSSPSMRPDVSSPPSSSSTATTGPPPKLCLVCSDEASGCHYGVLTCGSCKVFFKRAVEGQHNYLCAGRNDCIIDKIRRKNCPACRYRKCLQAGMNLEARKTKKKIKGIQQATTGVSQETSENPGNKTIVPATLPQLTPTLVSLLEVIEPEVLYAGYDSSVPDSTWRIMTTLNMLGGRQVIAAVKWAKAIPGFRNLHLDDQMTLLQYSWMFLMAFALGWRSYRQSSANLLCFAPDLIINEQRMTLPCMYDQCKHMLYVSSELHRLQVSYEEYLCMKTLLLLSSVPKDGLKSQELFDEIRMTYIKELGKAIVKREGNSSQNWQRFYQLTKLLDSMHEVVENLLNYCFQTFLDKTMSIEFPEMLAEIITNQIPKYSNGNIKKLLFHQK

With C[C@H](O)CN(C)C as the compound, how does the Potency [1] read?
The Potency was “inactive”.

What about the Potency [2] of the same compound?
Its Potency is “inactive”.

What about the Potency [3] of the same compound?
Its Potency is “inactive”.

What about the Potency [4] of the same compound?
The Potency was “inactive”.

What about the Potency [5] of the same compound?
Its Potency is “inactive”.

And the Potency [6]?
Its Potency is “inactive”.

What about the outcome [7] of the same compound?
Its outcome is “inactive”.

And the Potency [8]?
Its Potency is “inactive”.

What about the outcome [9] of the same compound?
The outcome was “inactive”.

And the outcome [10]?
The outcome was “inactive”.

And the Potency [11]?
The Potency was “inactive”.

And the outcome [12]?
Its outcome is “inactive”.

And the outcome [13]?
Its outcome is “inactive”.

And the Potency [14]?
The Potency was “inactive”.

What about the Potency [15] of the same compound?
Its Potency is “inactive”.

And the Potency [16]?
Its Potency is “inactive”.

Which Potency [1] does the source give for CO/N=C(\C(=O)N[C@@H]1C(=O)N2C(C(=O)O)=C(CSc3nc(C)c(CC(=O)O)s3)CS[C@H]12)c1csc(N)n1 here?
Its Potency is “inactive”.

And the Potency [2]?
The Potency was “inactive”.

And the Potency [3]?
The Potency was “inactive”.

What about the Potency [4] of the same compound?
The Potency was “inactive”.

And the Potency [5]?
The Potency was “inactive”.

And the Potency [6]?
Its Potency is “inactive”.

And the outcome [7]?
The outcome was “inactive”.

What about the Potency [8] of the same compound?
The Potency was “inactive”.

And the outcome [9]?
The outcome was “inactive”.

What about the outcome [10] of the same compound?
The outcome was “inactive”.

What about the Potency [11] of the same compound?
The Potency was “inactive”.

What about the outcome [12] of the same compound?
Its outcome is “inactive”.

What about the outcome [17] of the same compound?
Its outcome is “inactive”.

And the outcome [13]?
Its outcome is “inactive”.

And the Potency [15]?
The Potency was “inactive”.

What about the Potency [16] of the same compound?
Its Potency is “inactive”.

And the Potency [18]?
Its Potency is “inactive”.

Which Potency [1] does the source give for CC(=O)Oc1cc(C(F)(F)F)ccc1C(=O)O here?
Its Potency is “inactive”.

And the Potency [2]?
Its Potency is “inactive”.

What about the Potency [3] of the same compound?
The Potency was “inactive”.

And the Potency [4]?
The Potency was “inactive”.

What about the Potency [5] of the same compound?
The Potency was “inactive”.

And the Potency [6]?
Its Potency is “inactive”.

And the outcome [7]?
The outcome was “inactive”.

What about the Potency [19] of the same compound?
The Potency was “inactive”.

And the outcome [9]?
Its outcome is “inactive”.

What about the outcome [10] of the same compound?
The outcome was “inactive”.

And the Potency [11]?
The Potency was “inactive”.

What about the outcome [12] of the same compound?
The outcome was “inactive”.

And the outcome [17]?
The outcome was “inactive”.

And the outcome [13]?
The outcome was “inactive”.

And the Potency [14]?
The Potency was “inactive”.

What about the Potency [15] of the same compound?
The Potency was “inactive”.

What about the Potency [16] of the same compound?
The Potency was “inactive”.

And the Potency [18]?
Its Potency is “inactive”.

And the Potency [20]?
The Potency was “inactive”.

With NC(N)=NCc1cccc(I)c1 as the compound, how does the Potency [1] read?
Its Potency is “inactive”.

What about the Potency [2] of the same compound?
The Potency was “inactive”.

What about the Potency [3] of the same compound?
The Potency was “inactive”.

And the Potency [4]?
The Potency was “inactive”.

And the Potency [5]?
The Potency was “inactive”.

And the Potency [6]?
Its Potency is “inactive”.

What about the outcome [7] of the same compound?
The outcome was “inactive”.

And the Potency [8]?
The Potency was “inactive”.

What about the outcome [9] of the same compound?
The outcome was “inactive”.

What about the outcome [10] of the same compound?
Its outcome is “inactive”.

And the Potency [11]?
Its Potency is “inactive”.

What about the outcome [12] of the same compound?
Its outcome is “inactive”.

And the outcome [17]?
The outcome was “inactive”.

And the outcome [13]?
Its outcome is “inactive”.

And the Potency [14]?
Its Potency is “inactive”.

And the Potency [15]?
The Potency was “inactive”.

What about the Potency [16] of the same compound?
Its Potency is “inactive”.

And the Potency [18]?
The Potency was “inactive”.

What about the Potency [20] of the same compound?
Its Potency is “inactive”.

For C[C@@H]1C[C@H]2[C@@H]3C[C@H](F)C4=CC(=O)C=C[C@]4(C)[C@@]3(Cl)[C@@H](O)C[C@]2(C)[C@H]1C(=O)COC(=O)C(C)(C)C, which Potency [1] is on record?
Its Potency is “inactive”.

What about the Potency [2] of the same compound?
The Potency was “inactive”.

What about the Potency [3] of the same compound?
The Potency was “inactive”.

And the Potency [4]?
The Potency was “inactive”.

What about the Potency [5] of the same compound?
Its Potency is “inactive”.

And the Potency [6]?
The Potency was “inactive”.

And the outcome [7]?
Its outcome is “inactive”.

And the Potency [8]?
Its Potency is “inactive”.

And the outcome [9]?
Its outcome is “inactive”.

And the outcome [10]?
The outcome was “inactive”.

What about the Potency [11] of the same compound?
The Potency was “inactive”.

And the outcome [12]?
Its outcome is “inactive”.

And the outcome [17]?
Its outcome is “inactive”.

What about the outcome [13] of the same compound?
Its outcome is “inactive”.

What about the Potency [15] of the same compound?
Its Potency is “inactive”.

What about the Potency [16] of the same compound?
Its Potency is “inactive”.

With CCCCCCCCOC(=O)c1cc(O)c(O)c(O)c1 as the compound, how does the Potency [1] read?
Its Potency is 61.1 µM (active).

What about the Potency [2] of the same compound?
The Potency was “inactive”.

And the Potency [3]?
Its Potency is 54.5 µM (active).

And the Potency [4]?
The Potency was “inactive”.

What about the Potency [5] of the same compound?
Its Potency is 13.7 µM (active).

What about the outcome [7] of the same compound?
Its outcome is “inactive”.

And the Potency [8]?
Its Potency is “inactive”.

What about the Potency [19] of the same compound?
Its Potency is “inactive”.

What about the outcome [9] of the same compound?
The outcome was “inactive”.

What about the outcome [10] of the same compound?
Its outcome is “inactive”.

What about the Potency [11] of the same compound?
Its Potency is “inactive”.

And the outcome [12]?
The outcome was “inactive”.

And the outcome [17]?
The outcome was “inactive”.

And the outcome [13]?
Its outcome is “inactive”.

What about the Potency [14] of the same compound?
Its Potency is “inactive”.

And the Potency [15]?
Its Potency is “inactive”.

What about the Potency [16] of the same compound?
Its Potency is “inactive”.

Which results are given for CCOC(=O)[C@H](CCc1ccccc1)N[C@@H](C)C(=O)N1[C@H](C(=O)O)C[C@H]2CCCC[C@@H]21?
Potency [1]: inactive; Potency [2]: inactive; Potency [3]: inactive; Potency [4]: inactive; Potency [5]: inactive; Potency [6]: inactive; outcome [7]: inactive; outcome [9]: inactive; outcome [10]: inactive; Potency [11]: inactive; outcome [12]: inactive; outcome [17]: inactive; outcome [13]: inactive; Potency [14]: inactive; Potency [15]: inactive; Potency [16]: inactive; Potency [18]: inactive; Potency [20]: inactive
